# Data as given in PubChem BioAssay (Tox21).
# Records with an inconclusive call do not appear. Active and inactive are the calls of the source. Calls follow the shape of the dose curve; as a rule, active = well fitted cell-killing curve with a large enough effect in the repeat runs; inconclusive = weak or mixed curves, or effect the other way; inactive = flat fitted curve, though single readings scatter.
# Experiment: Nuclear factor erythroid 2-related factor 2/antioxidant responsive element (Nrf2/ARE) small molecule agonists: qHTS cell viability counter screen in human keratinocytes (AID 1919968); also: nearly all actives have a fitted effect of over 55% in size
# Conditions: KeratinoSens HaCaT ARE cells viability, CellTiter-Fluor, 24 h; series mostly up to 92.4 µM; activity change, negative = cytotoxicity: at the top concentration
# Description: U.S. Tox21 Program National Center for Advancing Translational Sciences [NCATS] Division of Preclinical Innovation [DPI] U.S. Environmental Protection Agency [EPA] National Institutes of Environmental Health Sciences [NIEHS] National Toxicology Program [NTP] U.S. Food and Drug Administration [FDA] Tox21 Assay Overview: Oxidative stress has been implicated in the pathogenesis of a variety of diseases ranging from cancer to neurodegeneration. The antioxidant response element (ARE) signaling pathway plays an important role in the amelioration of oxidative stress. The KeratinoSens (Givaudan, Switzerland) is an in vitro test method which quantifies luciferase induction as a measure of activation of Keap1-Nrf2-antioxidationt/electrophile response element (ARE) dependant pathway in HaCaT human keratinocytes stably transfected with a selectable plasmid. The KeratinoSens assay is a cell-based assay with a reporter cell line to detect potential skin sensitizers by their ability to induce the Nrf2/ARE-response. The activation of the report gene under culture conditions can be detected by ONE-Glo Luciferase Assay System (Promega, Madison, WI). This cell line has been used to screen the Tox21 10K compound library to identify agonists that induce oxidative stress. The cytotoxicity of the Tox21 compound library against the KS-ARE cell line was tested in parallel by measuring the cell viability using CellTiter- Fluor assay system (Promega, Madison, WI) in the same wells.
# Tox21 Assay Protocol Summary: HaCaT derived cell line KeratinoSens were dispensed at 1,500 cells/5uL/well in 1536-well white wall/solid bottom plates using a Multidrop Combi (ThermoFisher Scientific, Waltham, MA) dispenser. After the assay plates were incubated at 37 C/5% CO2 for 5 h, 23 nL of compounds dissolved in DMSO, positive controls or DMSO only was transferred to the assay plate by a pintool workstation (Kalypsys, San Diego, CA). The plates were incubated at 37 C/5% CO2 for 23 h, followed by addition of 1uL/well of CellTiter-Fluor reagent into the assay plates using a Flying Reagent Dispenser (Aurora Discovery, San Diego, CA) for cell viability readout that measures cytotoxicity. After 1 h incubation at 37 C/5% CO2 the fluorescence intensity was measured using a ViewLux (PerkinElmer, Shelton, CT) plate reader.
# % is scaled to controls: 0 for no effect and ±100 for the full control effect; potency is read from the fitted curve at half-maximal effect.
SMILES,"activity change, negative = cytotoxicity",Potency
Nc1ccc(-c2ccc(F)cc2)cc1,7.11% (inactive),
CC(C)(C)c1ccc(C(=O)O)cc1,-4.94% (inactive),
C=CCOCC(O)CCl (stereo not given),11.3% (inactive),
c1ccc(Cc2ccccc2)cc1,-5.53% (inactive),
NCCc1cnc[nH]1,1.09% [at 42.5 µM] (inactive),
O=C(O)c1cc(C(=O)O)cc(C(=O)O)c1,1.42% (inactive),
CCO[Si](CC(C)C)(OCC)OCC,-19.9% (inactive),
O=C1CCCc2c1cc1ccc3cccc4ccc2c1c34,-11.5% (inactive),
CCCOC(=O)CCCCC(=O)OCCC,-6.17% (inactive),
O=C(O)[C@@H]1CSCN1,0.881% [at 42.5 µM] (inactive),
CCn1ccc(NS(=O)(=O)c2ccc(N)cc2)nc1=O,-9.92% [at 42.5 µM] (inactive),
CC(=O)/C=C/C=C1/C2CCC(C2)C1(C)C (stereo not given),-0.689% [at 42.5 µM] (inactive),
C[C@H]1[C@@H](c2ccccc2)NC(=O)N1C,4.71% (inactive),
CCCCCCCCCCC1CO1 (stereo not given),-7.59% (inactive),
CC(C)[C@H]1CC[C@H](C)C[C@@H]1O,0.858% (inactive),
CC/C=C\C/C=C\C/C=C\CCCCCCCC(=O)OCC,15.6% (inactive),
CCCCCCCC/C=C\CCCCCCCC(=O)OCCO,0.134% (inactive),
CC(=O)Oc1ccc2c(c1)CC[C@@H]1[C@@H]2CC[C@]2(C)[C@@H](O)CC[C@@H]12,4.51% [at 42.5 µM] (inactive),
C[Si](Cl)(c1ccccc1)c1ccccc1,8.91% (inactive),
CC(=O)OC(OC(C)=O)c1ccc([N+](=O)[O-])o1,,62.2 µM (active)

SMILES,"activity change, negative = cytotoxicity",Potency
CC1=CC(=O)/C(=C(/C)O)C(=O)O1,2.7% (inactive),
CCCCN1C(=O)c2ccccc2C1=O,-0.302% (inactive),
CC(C)CC(C)(C)C,-4.12% (inactive),
COc1nccnc1NS(=O)(=O)c1ccc(N)cc1,4.55% [at 42.5 µM] (inactive),
Cc1cc(C)c(/C=C2\C(=O)Nc3ccccc32)[nH]1,-3.51% [at 42.5 µM] (inactive),
O=C1NCC2(CCN(CCc3ccccc3)CC2)O1,0.433% [at 42.5 µM] (inactive),
CCC(C(=O)NC(=O)NC(C)=O)c1ccccc1 (stereo not given),1.18% [at 42.5 µM] (inactive),
C=C(C)c1cccc(C(=C)C)c1,3.24% (inactive),
O=C(Nc1ccc2c(c1)Cc1ccccc1-2)C(F)(F)F,7.31% (inactive),
CC(=O)Nc1cccc(N)c1,2.87% (inactive),
C/C=C(\C)C(C)=O,0.0103% (inactive),
Cc1ccc(O)c2ncccc12,,2.66 µM (active)
O=C(O)Cc1ccc(Cl)cc1Cl,1.97% (inactive),
Cc1ccc(C(C)C)cc2c(C)ccc1-2,0.504% [at 42.5 µM] (inactive),
O=C1CCc2cc(OCCCCc3nnnn3C3CCCCC3)ccc2N1,2.04% [at 42.5 µM] (inactive),
CC(=O)CC(=O)Nc1ccc(S(=O)(=O)O)cc1,0.144% (inactive),
Nc1ccc2ccccc2c1S(=O)(=O)O,0.791% (inactive),
N#Cc1ccccc1C#N,-0.941% (inactive),
CCCC[N+](C)(CCCC)CCCC,4.98% (inactive),
O=[N+]([O-])c1cccc(S(=O)(=O)O)c1,-15.6% (inactive),
